Test results taken from PubChem BioAssay (Tox21).
Where “and” joins values, the source holds several entries; their conditions need not be identical. Equal entries are not always repeated. Results filed as inconclusive are left out. Calls of active or inactive are those of the source. The call rests on the fitted dose curve; in most records, active means well fitted activation curve with a large enough effect in the repeat runs; inconclusive means weak or mixed curves; inactive means flat fitted curve, though single readings scatter.

assay: A CellTox Green Cytotoxicity Assay to monitor cytotoxicity in HEK293 cells - 8 hour (AID 1224884); conditions: CellTox Green fluorescence; series mostly up to 76.8 µM; cytotoxicity increase: at the top concentration; further: nearly all actives have a fitted effect of over 35% in size
How it was run: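 Nonlytic real-time cytotoxicity: HEK293 + CellTox Green reagent plated, 5 h preincubation, pintool compound addition (23 nL in DMSO), 37 C for 40 h, fluorescence measured at successive time points.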
On the % scale 0 is the no-effect control and ±100 the full control effect; potency means the concentration at half of the fitted maximal effect.

Row | SMILES | cytotoxicity increase | Potency
1 | O=C1OC(=O)c2ccc3c4c(ccc1c24)C(=O)OC3=O | -10.4% (inactive) | –
2 | CCN(CC)CCSC(=O)C(c1ccccc1)c1ccccc1 | 22.1% [at 35.3 µM] (inactive) | –
3 | c1ccc(Sc2ccccc2)cc1 | 15.3% (inactive) | –
4 | CCCCCCCC(=O)OCC | 4.5% (inactive) | –
5 | CCN=c1cc2oc3cc(NCC)c(C)cc3c(-c3ccccc3C(=O)OCC)c-2cc1C | – | 10.9 µM (active) and 9.77 µM (active)
6 | COc1cccc(CCc2ccccc2OCC(CN(C)C)OC(=O)CCC(=O)O)c1 (stereo not given) | -7.01% [at 35.3 µM] (inactive) | –
7 | Cc1oc(-c2ccccc2)nc1CCOc1ccc(C[C@H](Nc2ccccc2C(=O)c2ccccc2)C(=O)O)cc1 | 14.6% (inactive) | –
8 | CC(C)(C)C1=CC(=O)C=C(C(C)(C)C)C1=O | 17% (inactive) | –
9 | Cc1cc(Nc2ccc(O)cc2)ccc1N | -0.511% (inactive) | –
10 | CCC1CCCCC1 | -3.24% (inactive) | –
11 | CCCCCCCCCCCCCc1ccccc1 | -1.94% [at 35.3 µM] (inactive) | –
12 | CC(=O)C=O | 10.3% (inactive) | –
13 | CCCCCCCCCCCCCCCC | -1.95% (inactive) | –
14 | O=c1cccc[nH]1 | -2.27% (inactive) | –
15 | Cc1ccc(CCn2c3c(c4cc(Cl)ccc42)CN(C)CC3)cn1 | -0.17% [at 35.3 µM] (inactive) | –
16 | COc1ccc(-n2nc(CCC(=O)N(C)O)cc2-c2ccc(Cl)cc2)cc1 | -9.84% [at 35.3 µM] (inactive) | –
17 | C1CC(COCC2CO2)CCC1COCC1CO1 (stereo not given) | -1.55% (inactive) | –
18 | CCO[Si](C)(C)OCC | 16.1% (inactive) | –

Row | SMILES | cytotoxicity increase | Potency
19 | COc1ccccc1C=O | 17.9% (inactive) | –
20 | CC(C)c1ccccc1N | -6.03% (inactive) | –
21 | O=S(=O)(O)CCCN1CCOCC1 | -0.202% (inactive) | –
22 | CCCCCCCCC(C)=O | -14.4% (inactive) | –
23 | CC=O | – | 57.5 µM (active)
24 | C[Si](C)(C)Cl | -15% (inactive) | –
25 | CCN(CC)c1ccc(N)cc1 | -15.9% (inactive) | –
26 | O=C[C@H](O)[C@H](O)[C@H](O)CO | -0.442% (inactive) | –
27 | c1cc(OCC2CO2)cc(OCC2CO2)c1 (stereo not given) | -11.3% (inactive) | –
28 | Oc1ccc(-c2ccc(O)cc2)cc1 | -6.6% (inactive) | –
29 | CCc1cccc(C)c1 | -6.88% (inactive) | –
30 | CCC(C)c1cc([N+](=O)[O-])cc([N+](=O)[O-])c1OC(=O)OC(C)C (stereo not given) | 1.33% (inactive) | –
31 | O=C1OC(OC(=O)c2cccnc2Nc2cccc(C(F)(F)F)c2)c2ccccc21 (stereo not given) | -0.337% [at 35.3 µM] (inactive) | –
32 | CCCC(CC)CCCCCCCN (stereo not given) | – | 50.2 µM (active)
33 | Cc1cn[nH]c1 | -9.55% [at 35.3 µM] (inactive) | –
34 | C=C(C)C(=O)OCCC[Si](Cl)(Cl)Cl | -0.905% (inactive) | –
35 | CC(=O)Oc1ccc(C2(c3ccc(OC(C)=O)cc3)Oc3ccccc3NC2=O)cc1 | -12.1% [at 35.3 µM] (inactive) | –
